Test results published in PubChem BioAssay (NCATS).
Records with an inconclusive call do not appear. Active and inactive are the calls of the source. Unless noted, calls follow the shape of the dose curve; as a rule, active = well fitted curve in the direction sought with a large enough effect; inconclusive = small, poorly fitted or top-dose-only effect, or another doubt; inactive = no such curve, though single readings can be large; an effect the other way counts as inactive or inconclusive.

Key:
[1] = Validation of Assay for Modulators of Lamin A Splicing (AID 1459; active = well fitted curve in the direction sought with a large enough effect in the signal ratio; the % refers to the signal ratio;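 also: cells exposed to compound for two days before reading; 0% is about no effect; ratio rise marks activators and ratio drop marks inhibitors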)
Procedure, shortened: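 HeLa S3 lamin A-EGFP/DsRed2 stable clone, 600 cells/well, Opti-MEM 2% FBS; compounds by pin tool; 48 hrs, 37 °C/5% CO2; Acumen 488 nm scan, objects 10-100 um; GFP/RFP intensity ratio.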

[2] = molecular target: DNA repair nuclease/redox regulator APEX1 (Homo sapiens) (UniProt P27695); assay: qHTS Validation Assay for Inhibitors of the Human Apurinic/apyrimidinic Endonuclease 1 (APE1) (AID 1705;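 also: TAMRA fluorescence gain over two minutes as APE1 cuts a quenched THF abasic duplex; series mostly up to about 57 µM; % is scaled to controls: 0 for no effect and ±100 for the full control effect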)
Procedure, shortened: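 qHTS, 1536-well. APE1 + cpd 15 min RT → 50 nM TAMRA/BHQ-2 THF-abasic dsDNA substrate → kinetic fluorescence, 3 reads/60 s; delta(read3−read1) = reaction progress. No-enzyme buffer = negative control.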

[3] = Counterscreen for APE1 Inhibitors: Fluorescent Dye Displacement Validation Assay (AID 1707);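 also: plate controls were ThO with dsDNA and no compound for no effect and ThO without dsDNA for full effect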
Procedure, shortened: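 Counterscreen flags promiscuous DNA binders: compounds displacing ThO from duplex DNA (abasic THF site, 50 nM) reduce 540 nm emission (480 nm excitation). ThO 250 nM final; Tris-HCl pH 7.5 with NaCl, MgCl2 and Tween-20.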

[4] = qHTS for differential inhibitors of proliferation of Plasmodium falciparum line 7G8 (AID 1815);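 also: parasite growth measured after three days of incubation; plate controls were vehicle wells for no effect and reference inhibitor wells for full effect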
[5] = qHTS for differential inhibitors of proliferation of Plasmodium falciparum line GB4 (AID 1816); conditions: Potency: Plasmodium falciparum GB4 proliferation inhibition;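 also: parasite growth measured after 72 h incubation; 0% = vehicle DMSO and -100% = reference inhibitor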
[6] = qHTS for differential inhibitors of proliferation of Plasmodium falciparum line 3D7 (AID 1876);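 also: parasite growth measured after three days of culture; 0% = vehicle wells and -100% = reference inhibitor wells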
[7] = qHTS for differential inhibitors of proliferation of Plasmodium falciparum line D10 (AID 1877);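 also: parasites grown with compound for 72 h before DNA staining; plate controls were vehicle wells for no effect and reference inhibitor wells for full effect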
[8] = qHTS for differential inhibitors of proliferation of Plasmodium falciparum line Dd2 (AID 1882); conditions: Potency: Plasmodium falciparum Dd2 proliferation inhibition;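 also: series mostly up to about 29 µM; plate controls were DMSO vehicle for no effect and 0.29 µM artemisinin for full effect; nearly all actives have a fitted effect of over 65% in size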
Procedure, shortened: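 SYBR Green DNA fluorescence (ex 485, em 535 nm) after overnight lysis quantifies parasite growth; compound exposure lasted 72 h at 37 C on infected red cells at 2.5% hematocrit, 0.3% parasitemia (final). Artemisinin 0.29 uM and vehicle wells define normalization.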

[9] = qHTS for differential inhibitors of proliferation of Plasmodium falciparum line W2 (AID 1883); conditions: Potency: Plasmodium falciparum W2 proliferation inhibition;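 also: parasites grown with compound for 72 h before lysis and staining; 0% = vehicle wells and -100% = control inhibitor wells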
[10] = qHTS for differential inhibitors of proliferation of Plasmodium falciparum line HB3 (AID 1886); conditions: Potency: Plasmodium falciparum HB3 proliferation inhibition;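 also: parasites grown with compound for 72 h before SYBR Green readout; plate controls were vehicle for no effect and reference inhibitor for full effect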
[11] = molecular target: ATP-dependent DNA helicase Q1 (Homo sapiens) (UniProt P46063); assay: qHTS Validation Assay for Inhibitors of RecQ-Like Dna Helicase 1 (RECQ1) (AID 2353);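 also: plate controls were DMSO vehicle for no effect and enzyme-free control for full effect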
Procedure, shortened: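 RECQ1T1 50 nM; forked duplex (20 bp + 30-nt ss tails) 200 nM, ATP 2 mM final; pH 8.0, 2 mM MgCl2, 2.5 ug/ml poly(dI-dC); 15 min compound preincubation; discontinuous kinetic read over 2 h at RT.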

[12] = Validation screen for small molecules that induce DNA re-replication in MCF 10A normal breast cells (AID 463097); also: 0% is about no effect; nearly all actives have a fitted effect of over 60% in size
Procedure, shortened: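 Image-based qHTS: normal breast cells are incubated with compound for 48 hr, stained with Hoechst, and scanned for total nuclear fluorescence. Compounds raising the fraction of nuclei with elevated DNA content count as re-replication inducers.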

[13] = Quantitative high throughput screen for delayed death inhibitors of the malarial parasite plastid, 96 hour incubation (AID 488745);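 also: luciferase-expressing P. falciparum in erythrocytes at 2% hematocrit and 0.1% parasitemia; series mostly up to about 29 µM; % is scaled to controls: 0 for no effect and ±100 for the full control effect; nearly all actives have a fitted effect of over 70% in size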
Procedure, shortened: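 Readout is firefly luciferase luminescence from an integrated reporter in P. falciparum; lower signal marks inhibited growth. Cultures at 2% hematocrit and 0.1% parasitemia were treated with compound across two generations (96 h, 37 C, 5% CO2).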

[14] = Quantitative high throughput screen for delayed death inhibitors of the malarial parasite plastid, 48 hour incubation (AID 488752); also: % is scaled to controls: 0 for no effect and ±100 for the full control effect; nearly all actives have a fitted effect of over 65% in size
Procedure, shortened: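 First, compound was pinned into RPMI 1640 medium containing 0.5% Albumax. Next, reporter-parasite-infected erythrocytes were added to 2% hematocrit and 0.1% parasitemia. After 48 h at 37 C under 5% CO2, luciferase detection reagent was added and luminescence read.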

[15] = molecular target: M-phase phosphoprotein 8 (Homo sapiens) (UniProt Q99549); assay: qHTS Validation Assay for Inhibitors for MPP8 Chromodomain Interactions with Methylated Histone Tails (AID 488949);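 also: 50 nM MPP8 with 50 nM peptide preformed then compounds added for 30 min; AlphaScreen signal from MPP8 chromodomain bound to biotinylated H3K9me3 peptide; top concentration of the series differs between compounds; % is scaled to controls: 0 for no effect and ±100 for the full control effect; nearly all actives have a fitted effect of over 55% in size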
Procedure, shortened: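 50 nM MPP8 + 50 nM b-H3K9me3 peptide, PBS pH 7.4/0.01% Tween-20, 30 min RT; + cpd 30 min RT; + AlphaScreen donor/Ni-chelate acceptor beads 10 ug/mL final, 30 min dark; luminescence read.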

[16] = molecular target: Transient receptor potential cation channel subfamily V member 1 (Homo sapiens) (UniProt Q8NER1); assay: HTS Assay for Compounds that Act as Enhancers of the Vanilloid Receptor 1 (AID 488979); also: 0% is about no effect
Procedure, shortened: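 Calcium influx kinetics via Fluo-8 (480/520 nm) in TRPV1-expressing cells, 2000/well cultured overnight at 35.5C. Compound-alone read 3 min (agonist phase), followed by EC20 capsaicin challenge for 2 min (enhancer phase).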

[17] = molecular target: Thyrotropin receptor (Homo sapiens) (UniProt P16473); assay: qHTS Assay for Antagonists of the Thyroid Stimulating Hormone Receptor (AID 488980); also: series mostly up to about 58 µM; 0% is about no effect
Procedure, shortened: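 Readout is cAMP by HTRF competition between cellular cAMP and cAMP-d2 for a cryptate-labelled antibody. Antagonism was assessed in TSHR-transfected HEK293 cells stimulated with 4 nM TSH (EC80, final) in the presence of RO 20-1724.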

[18] = molecular target: Thyrotropin-releasing hormone receptor (Homo sapiens) (UniProt P34981); assay: qHTS for Small Molecule Agonists and Allosteric Enhancers of Human TRH Receptor: Validation Screen for Agonists (AID 493127;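 active = calcium activation more than 3 SD above the typical response in the agonist read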;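 also: intracellular calcium rise by fluo-8 fluorescence before TRH EC20 addition; 0% is about no effect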); conditions: TRH receptor agonist cell assay; at 2 µM; active compounds read high
Procedure, shortened: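 Compounds are added by online pintool to dye-loaded TRHR cells while fluorescence is recorded every second. A rise in calcium signal during the agonist read marks activation; a later 10 nM TRH addition (EC20) serves the separate enhancer mode.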

[19] = molecular target: Galactokinase (Homo sapiens) (UniProt P51570); assay: qHTS Validation Assay for Inhibitors of Human Galactokinase (GALK) (AID 493189); also: 0% is about no effect
Procedure, shortened: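 5 nM GALK / 100 uM galactose / 35 uM ATP, 20 mM HEPES pH8.0, 5 mM MgCl2, 60 mM NaCl, 1 mM DTT, 0.01% BSA (final). RT 1 h; Kinase-Glo Plus luminescence.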

[20] = Validation screen for small molecules that induce DNA re-replication in SW480 colon adenocarcinoma cells (AID 504364); also: 0% is about no effect
Procedure, shortened: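 Image-based qHTS: compounds were incubated with SW480 cells for 48 hr, nuclei stained with Hoechst, and per-nucleus fluorescence intensity scanned to flag cells with excess DNA content.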

Sequence of M-phase phosphoprotein 8 (Homo sapiens) (Q99549 whole entry, looked up): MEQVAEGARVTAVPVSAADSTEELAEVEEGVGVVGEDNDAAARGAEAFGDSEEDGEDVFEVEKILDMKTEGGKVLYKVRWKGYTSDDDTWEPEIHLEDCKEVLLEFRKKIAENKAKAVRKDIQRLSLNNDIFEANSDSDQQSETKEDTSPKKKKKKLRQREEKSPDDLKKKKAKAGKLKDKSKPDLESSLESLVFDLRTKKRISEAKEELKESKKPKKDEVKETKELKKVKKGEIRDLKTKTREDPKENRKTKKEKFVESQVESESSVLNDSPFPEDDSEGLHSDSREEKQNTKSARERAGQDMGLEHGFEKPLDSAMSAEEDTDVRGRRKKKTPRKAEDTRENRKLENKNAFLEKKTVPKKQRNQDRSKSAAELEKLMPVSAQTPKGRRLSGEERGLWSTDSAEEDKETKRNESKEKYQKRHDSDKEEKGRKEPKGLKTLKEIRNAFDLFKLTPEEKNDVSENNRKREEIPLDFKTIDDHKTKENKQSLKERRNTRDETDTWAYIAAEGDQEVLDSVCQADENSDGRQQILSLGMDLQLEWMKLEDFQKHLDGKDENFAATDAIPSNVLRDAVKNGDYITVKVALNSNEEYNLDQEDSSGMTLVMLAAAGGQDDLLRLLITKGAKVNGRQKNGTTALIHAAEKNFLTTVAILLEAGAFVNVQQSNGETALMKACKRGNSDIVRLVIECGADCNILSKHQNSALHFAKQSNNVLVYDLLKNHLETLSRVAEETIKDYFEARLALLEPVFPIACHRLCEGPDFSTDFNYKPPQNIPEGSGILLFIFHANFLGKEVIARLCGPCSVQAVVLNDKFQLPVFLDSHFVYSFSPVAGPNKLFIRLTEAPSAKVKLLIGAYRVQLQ
Sequence of Galactokinase (Homo sapiens) (P51570 whole entry, looked up): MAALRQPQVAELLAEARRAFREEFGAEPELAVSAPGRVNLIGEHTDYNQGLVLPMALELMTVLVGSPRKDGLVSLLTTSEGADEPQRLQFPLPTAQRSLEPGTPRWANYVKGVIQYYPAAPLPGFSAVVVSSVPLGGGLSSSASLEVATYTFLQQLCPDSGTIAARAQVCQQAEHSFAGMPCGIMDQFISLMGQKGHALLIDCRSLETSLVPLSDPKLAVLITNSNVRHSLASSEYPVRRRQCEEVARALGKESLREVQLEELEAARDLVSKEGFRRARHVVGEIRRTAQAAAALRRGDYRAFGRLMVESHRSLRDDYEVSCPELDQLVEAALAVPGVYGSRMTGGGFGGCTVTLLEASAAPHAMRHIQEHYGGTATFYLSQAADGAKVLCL
Sequence of Thyrotropin receptor (Homo sapiens) (P16473 whole entry, looked up): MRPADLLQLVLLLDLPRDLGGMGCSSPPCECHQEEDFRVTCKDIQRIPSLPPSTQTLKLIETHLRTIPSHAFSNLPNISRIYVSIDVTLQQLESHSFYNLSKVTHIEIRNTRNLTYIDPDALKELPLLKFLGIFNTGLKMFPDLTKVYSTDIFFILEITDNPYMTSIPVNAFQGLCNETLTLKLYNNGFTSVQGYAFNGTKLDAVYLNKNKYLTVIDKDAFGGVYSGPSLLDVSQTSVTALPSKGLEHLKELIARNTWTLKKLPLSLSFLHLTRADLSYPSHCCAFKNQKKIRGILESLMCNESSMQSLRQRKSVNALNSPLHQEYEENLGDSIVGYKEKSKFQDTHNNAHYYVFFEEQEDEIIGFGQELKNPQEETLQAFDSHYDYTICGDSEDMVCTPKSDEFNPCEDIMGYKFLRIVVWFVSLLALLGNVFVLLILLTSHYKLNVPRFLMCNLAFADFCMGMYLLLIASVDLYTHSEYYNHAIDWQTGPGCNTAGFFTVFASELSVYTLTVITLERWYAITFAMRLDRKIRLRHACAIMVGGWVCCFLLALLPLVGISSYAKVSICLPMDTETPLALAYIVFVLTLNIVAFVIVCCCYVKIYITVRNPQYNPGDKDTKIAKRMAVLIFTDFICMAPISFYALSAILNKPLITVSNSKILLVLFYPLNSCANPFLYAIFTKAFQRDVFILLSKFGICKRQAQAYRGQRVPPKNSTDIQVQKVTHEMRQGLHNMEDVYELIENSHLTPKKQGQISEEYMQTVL
Sequence of ATP-dependent DNA helicase Q1 (Homo sapiens) (P46063 whole entry, looked up): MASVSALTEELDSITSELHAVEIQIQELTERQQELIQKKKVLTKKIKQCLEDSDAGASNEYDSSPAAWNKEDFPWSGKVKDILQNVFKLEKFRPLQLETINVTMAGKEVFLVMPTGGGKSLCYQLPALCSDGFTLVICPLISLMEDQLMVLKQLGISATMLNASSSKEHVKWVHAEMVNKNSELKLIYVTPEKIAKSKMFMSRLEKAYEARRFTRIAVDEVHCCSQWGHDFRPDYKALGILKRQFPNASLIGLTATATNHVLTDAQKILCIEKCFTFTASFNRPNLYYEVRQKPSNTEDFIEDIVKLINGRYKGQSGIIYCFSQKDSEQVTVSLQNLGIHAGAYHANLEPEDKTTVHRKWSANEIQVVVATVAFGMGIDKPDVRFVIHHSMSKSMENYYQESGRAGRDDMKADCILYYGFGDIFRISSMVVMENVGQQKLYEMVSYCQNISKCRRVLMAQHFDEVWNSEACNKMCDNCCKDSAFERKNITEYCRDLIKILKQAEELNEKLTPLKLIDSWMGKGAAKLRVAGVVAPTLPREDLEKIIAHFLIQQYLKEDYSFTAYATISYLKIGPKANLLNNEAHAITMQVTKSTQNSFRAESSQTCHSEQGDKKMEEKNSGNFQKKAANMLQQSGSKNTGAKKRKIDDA
Sequence of Thyrotropin-releasing hormone receptor (Homo sapiens) (P34981 whole entry, looked up): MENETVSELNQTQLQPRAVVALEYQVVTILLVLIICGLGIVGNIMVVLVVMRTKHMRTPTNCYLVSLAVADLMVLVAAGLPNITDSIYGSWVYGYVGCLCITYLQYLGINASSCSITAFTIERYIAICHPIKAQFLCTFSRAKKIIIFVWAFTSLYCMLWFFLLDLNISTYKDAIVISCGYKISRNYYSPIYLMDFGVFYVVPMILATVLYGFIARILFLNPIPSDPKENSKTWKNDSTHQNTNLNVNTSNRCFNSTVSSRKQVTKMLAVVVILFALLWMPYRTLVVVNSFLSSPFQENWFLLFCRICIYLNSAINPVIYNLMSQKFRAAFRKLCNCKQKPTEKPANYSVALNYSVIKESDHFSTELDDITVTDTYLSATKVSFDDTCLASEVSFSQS
Sequence of Transient receptor potential cation channel subfamily V member 1 (Homo sapiens) (Q8NER1 whole entry, looked up): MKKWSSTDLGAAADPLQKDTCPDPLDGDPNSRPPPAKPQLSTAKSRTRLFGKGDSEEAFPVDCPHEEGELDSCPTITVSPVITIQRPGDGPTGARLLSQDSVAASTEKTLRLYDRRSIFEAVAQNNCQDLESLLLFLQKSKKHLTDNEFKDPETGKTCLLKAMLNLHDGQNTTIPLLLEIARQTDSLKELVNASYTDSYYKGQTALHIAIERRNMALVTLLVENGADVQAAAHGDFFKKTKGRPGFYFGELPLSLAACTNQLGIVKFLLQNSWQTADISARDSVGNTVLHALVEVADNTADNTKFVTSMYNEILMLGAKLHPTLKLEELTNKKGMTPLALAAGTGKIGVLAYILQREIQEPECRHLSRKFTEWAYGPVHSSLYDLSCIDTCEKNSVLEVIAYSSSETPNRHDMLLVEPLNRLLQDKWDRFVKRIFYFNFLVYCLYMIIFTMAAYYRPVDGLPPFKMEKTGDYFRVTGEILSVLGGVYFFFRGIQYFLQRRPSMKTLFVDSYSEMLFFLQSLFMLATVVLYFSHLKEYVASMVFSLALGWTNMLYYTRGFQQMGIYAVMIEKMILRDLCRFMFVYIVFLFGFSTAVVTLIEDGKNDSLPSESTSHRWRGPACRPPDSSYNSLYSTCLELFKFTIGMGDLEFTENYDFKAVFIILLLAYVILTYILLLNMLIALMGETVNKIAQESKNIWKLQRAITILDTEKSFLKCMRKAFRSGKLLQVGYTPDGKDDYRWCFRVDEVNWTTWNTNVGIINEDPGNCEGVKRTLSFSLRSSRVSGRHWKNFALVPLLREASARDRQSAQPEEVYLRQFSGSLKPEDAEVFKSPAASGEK
Sequence of DNA repair nuclease/redox regulator APEX1 (Homo sapiens) (P27695 whole entry, looked up): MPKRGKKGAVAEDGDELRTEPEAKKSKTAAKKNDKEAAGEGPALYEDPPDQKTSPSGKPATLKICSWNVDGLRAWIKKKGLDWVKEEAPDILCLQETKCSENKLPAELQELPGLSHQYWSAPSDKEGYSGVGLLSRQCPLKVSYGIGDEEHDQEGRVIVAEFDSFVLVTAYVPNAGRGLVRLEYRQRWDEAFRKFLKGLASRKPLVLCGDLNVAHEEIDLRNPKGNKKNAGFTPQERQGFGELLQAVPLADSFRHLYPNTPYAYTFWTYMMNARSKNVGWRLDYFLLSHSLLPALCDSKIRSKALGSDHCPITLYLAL

CC(O)[C@@H](O)[C@H]1CNc2nc(N)[nH]c(=O)c2N1 (stereo not given in full)
inactive: outcome [1] | Potency [2] | Potency [3] | Potency [4] | Potency [5] | Potency [6] | Potency [7] | Potency [8] | Potency [9] | Potency [10] | Potency [11] | outcome [12] | Potency [13] | Potency [14] | Potency [15] | outcome [16] | outcome [17] | activation [18] 0.0625% | outcome [19] | outcome [20]
